ST2 inh = inhibitors of human ST2 (IL1RL1) binding to IL-33; Q01638; AlphaLISA ST2-Fc/biotin-IL-33 interaction, 1 h; inhibition, % for hits at 17 µM; hit rate 2.3% among 78,000; AID 1259354; in the data active means inhibition above about 30%
Target sequence (Q01638 whole entry, looked up): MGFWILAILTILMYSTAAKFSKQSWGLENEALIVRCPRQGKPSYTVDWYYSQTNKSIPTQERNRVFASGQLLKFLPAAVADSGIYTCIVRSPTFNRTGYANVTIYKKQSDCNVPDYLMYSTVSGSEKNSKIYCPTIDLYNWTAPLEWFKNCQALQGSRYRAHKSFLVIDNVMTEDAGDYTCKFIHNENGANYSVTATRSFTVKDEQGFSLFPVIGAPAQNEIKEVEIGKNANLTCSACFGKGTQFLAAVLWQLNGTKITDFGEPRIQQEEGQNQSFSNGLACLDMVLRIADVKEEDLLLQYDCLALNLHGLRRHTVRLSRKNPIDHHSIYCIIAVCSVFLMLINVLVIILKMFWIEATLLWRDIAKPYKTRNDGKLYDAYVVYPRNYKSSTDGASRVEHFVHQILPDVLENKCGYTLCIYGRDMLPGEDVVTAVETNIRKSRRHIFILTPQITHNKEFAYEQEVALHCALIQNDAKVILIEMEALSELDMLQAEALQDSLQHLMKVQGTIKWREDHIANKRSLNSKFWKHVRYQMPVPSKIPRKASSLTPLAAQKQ
* hit, by the source's call; ! = repeats disagree. Shown is part of a subset that was picked to be rich in hits.

Screening CCOC(=O)C1=C(CS(=O)(=O)c2ccc(C(C)(C)C)cc2)NC(=O)NC1c1ccccc1 (stereo not given) returned ST2 inh inactive.
Screening CCCN(CCC)CCCNC(=O)c1cc2cc3ccc(OC)cc3nc2o1 returned ST2 inh inactive.
For COc1ccc(CNc2c([N+](=O)[O-])c(=O)oc3ccccc23)cc1 the results were ST2 inh inactive.
For COc1cccc(CNC(=O)c2ccc(C(C)N3CCCCC3)o2)c1OC (stereo not given) the results were ST2 inh inactive.
For CN(Cc1cnccn1)C(=O)CC1C(=O)NCCN1Cc1ccc(F)cc1Cl (stereo not given) the results were ST2 inh inactive.
`COc1ccc(CN2CCc3ccccc3C2)cc1OC` gave ST2 inh inactive.
`O=C(Nc1ccccc1[N+](=O)[O-])c1ccc(S(=O)(=O)N2CCCCC2)cc1` gave ST2 inh 35%*.
For Cc1cc(Oc2ccccc2F)c(F)cc1[N+](=O)[O-] the results were ST2 inh 31%*.
CC(C)c1noc(C(C)NC2CCN(C(=O)c3ccccc3)CC2)n1 (stereo not given) was read as ST2 inh inactive.
Screening CCOc1ccc(N=CNc2ccc(OCC)cc2)cc1 returned ST2 inh inactive.
`Cc1cc(C)n(-c2ccccc2)n1` gave ST2 inh inactive.
For Cc1nc2c(ccc3nc(NC(=O)c4ccc(OC(C)C)cc4)sc32)s1 the results were ST2 inh inactive.
For COc1cc([N+](=O)[O-])ccc1NC(=O)c1ccccc1Cl the results were ST2 inh inactive.
Screening CCCCNC(=O)CN1C(=O)/C(=C\c2ccc(Cl)cc2)Sc2ccccc21 returned ST2 inh inactive.
COc1ccc(CNC(=O)CN2CCCN(Cc3cccc(C)c3)S2(=O)=O)cc1 was read as ST2 inh inactive.
`CCOc1ccc(NC(=O)NCCc2nc3cccnc3n2Cc2ccc(C)cc2)cc1` gave ST2 inh inactive.
`CCC1CCCCN1C(=O)CSc1nc2c(c(=O)n1-c1ccc(Cl)cc1)SCC2` (stereo not given) gave ST2 inh inactive.
`CN(C(=O)N1c2ccccc2Sc2ccccc21)c1ccccc1` gave ST2 inh inactive.
Screening CN(C)/C(=C1/c2cc([N+](=O)[O-])ccc2-c2c1cc([N+](=O)[O-])cc2[N+](=O)[O-])N1CCOCC1 returned ST2 inh 79%*.
`Nc1ccc2oc(-c3cc(F)c(F)cc3Cl)nc2c1` gave ST2 inh inactive.
Screening Cc1cccc2oc(-c3cccc(N=Cc4ccc(O)cc4O)c3)nc12 returned ST2 inh inactive.
Screening CCOC(=O)c1c(NC(=O)c2csc3c2CCCC3)sc2c1CCCC2 returned ST2 inh inactive.
CCSc1nc2c(c(=O)n1-c1ccc(F)cc1)SCC2 was read as ST2 inh inactive.
Cc1nc2sccn2c1C(=O)NC1CC(C)(C)Cc2c1cnn2-c1ccccc1 (stereo not given) was read as ST2 inh inactive.
For Cc1cc(Nc2ccccc2)nc(Nc2ccc(NC(=O)C3CCCCC3)cc2)n1 the results were ST2 inh inactive.
O=C(Nc1ccccc1[N+](=O)[O-])c1cccc(S(=O)(=O)N2CCCCC2)c1 was read as ST2 inh 43%*.
Screening Fc1ccc(CN2CCCCCC2)cc1Br returned ST2 inh inactive.
For O=c1c2cnn(-c3ccccc3)c2ncn1Cc1cccnc1 the results were ST2 inh inactive.
For O=C(N[C@H]1CO[C@H]2[C@@H]1OC[C@@H]2Nc1nccc(-c2cccc(F)c2)n1)c1ccc2c(c1)OCO2 the results were ST2 inh inactive.
N#Cc1nc(COc2ccccc2Cl)oc1NCCCn1ccnc1 was read as ST2 inh 45%*.
`Cc1ccc(CNC(=O)NCCc2nc3cccnc3n2Cc2ccc(C)cc2)cc1` gave ST2 inh inactive.
O=C1NC(=O)/C(=C\c2ccccc2OCc2ccccc2)S1 was read as ST2 inh inactive.
OCCCn1c(-c2ccccc2)csc1=Nc1ccccc1 was read as ST2 inh 61%*.
For CCCCn1c(CCCNC(=O)c2cccs2)nc2ccccc21 the results were ST2 inh inactive.
O=C(O)c1ccccc1SC1CC(=O)N(Cc2ccccc2)C1=O (stereo not given) was read as ST2 inh inactive.
Screening CCN(CC)c1ccc(/C=C2\N=C(SC)SC2=O)cc1 returned ST2 inh 63%*.
Screening CC1(C(=O)Nc2ccc(Br)cn2)CC1(Cl)Cl (stereo not given) returned ST2 inh inactive.
Cc1ccn2c(=O)cc(COc3cccc(NC(=O)CC(C)C)c3)nc2c1 was read as ST2 inh inactive.
`Cc1ccc(S(=O)(=O)N=C2C=C(Nc3cccc(C(=O)O)c3)C(=O)c3ccccc32)c(C)c1` gave ST2 inh 48%*.
CC1=NN(c2ccccc2)C(=O)/C1=C/c1ccc(O)c(Br)c1 was read as ST2 inh inactive.
O=S(=O)(c1ccc(Br)cc1)N1CCN(Cc2ccccc2)CC1 was read as ST2 inh inactive.
Cc1nc2c(ccc3nc(NC(=O)c4ccc5c(c4)OCCO5)sc32)s1 was read as ST2 inh inactive.
O=C(/C=C(/c1ccccc1)N1CCCCC1)c1ccc([N+](=O)[O-])cc1 was read as ST2 inh 38%*.
Screening COc1ccc([C@@H]2C(C#N)=C(N)S[C@H]2C(=O)c2ccccc2)cc1 returned ST2 inh inactive.
For COc1ccccc1/C=C/C1=NC(=C\c2cccc([N+](=O)[O-])c2)/C(=O)O1 the results were ST2 inh inactive.
CC(C(=O)O)C1Sc2ccccc2N(Cc2ccc(F)cc2)C1=O (stereo not given) was read as ST2 inh inactive.
For O=C(CCc1ccccc1)Nc1c[nH]c(=O)[nH]c1=O the results were ST2 inh inactive.
CC1=C(C(=O)NC(C)CCc2ccccc2)C2(CCN(S(C)(=O)=O)CC2)OC1=O (stereo not given) was read as ST2 inh inactive.
Screening COCc1noc(CNCC(=O)Nc2cc(C)ccc2F)n1 returned ST2 inh inactive.
Screening O=C1C(Nc2ccccc2)=CC(c2ccccc2[N+](=O)[O-])N1c1ccccc1 (stereo not given) returned ST2 inh 30%*.
Screening CN1C(=O)N(C)C2(c3ccccc3)N(C)C(=O)N(C)C12c1ccccc1 (stereo not given) returned ST2 inh inactive.
For COc1ccccc1N1CCN(C(=O)COc2ccc(Cl)cc2Cl)CC1 the results were ST2 inh inactive.
O=C(CCc1ccco1)N1CCc2[nH]nc(-c3ccc(C(F)(F)F)cc3)c2C1 was read as ST2 inh inactive.
Screening Cc1cccc(N2C(=O)NC3CC2(C)Oc2ccc(Cl)cc23)c1 (stereo not given) returned ST2 inh inactive.
`CN(Cc1ccccc1)C(=O)Cc1c(C(=O)O)[nH]c2ccc(Cl)cc12` gave ST2 inh inactive.
COc1ccc(NC(=O)C(Cl)(Cl)Cl)c([N+](=O)[O-])c1 was read as ST2 inh 34%*.
`COCCNc1nc2c(c(=O)n(C)c(=O)n2C)n1Cc1cccc(Br)c1` gave ST2 inh inactive.
